Screening data as filed in PubChem.
HttQ103 aggreg: mutant huntingtin aggregation inhibition. PC12 HttQ103-GFP aggregates, Acumen cytometry, 40 h. Potency, µM (highest dose often 46.1 µM), usual class: inhibitors. actives 1.1% (n = 220,000). AID 1688; active means well fitted curve in the direction sought with a large enough effect; inconclusive means small, poorly fitted or top-dose-only effect, or another doubt; inactive means no such curve, though single readings can be large; an effect the other way counts as inactive or inconclusive; further: nearly all actives have a fitted effect of over 60% in size
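Aggregate formation scored by laser-scanning cytometer (488 excitation, 500–530 emission) in lysed PC12 cells expressing Q103-GFP after 100 nM tebufenozide induction; library tested in dose series, with ATPLite reagent added in the multiplex.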
Lamin A splicing: changes lamin A minigene splicing in HeLa cells; HeLa LMNA splicing GFP/RFP minigene ratio, 48 h; Potency, µM (top dose mostly 46.1 µM), usual class: inhibitors; actives 0.01% (n = 200,000); AID 1487; active means well fitted inhibition curve with a large enough effect in the signal ratio, with a control signal flat, not every such curve was filed as active; inconclusive means small, poorly fitted or top-dose-only effect, or effect the other way, or a change in a side signal; the % refers to the signal ratio
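S3 HeLa stable clones carrying a lamin A-EGFP splicing minigene plus DsRed2 were seeded at 600 cells/well in Opti-MEM with 2% FBS, pin-dosed and incubated 48 h at 37°C. Acumen cytometry (488 nm) gave the GFP/RFP total-intensity ratio.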
JMJD2E inh: inhibitors of human JMJD2E histone demethylase; JMJD2E catalytic domain, FDH-coupled NADH fluorescence (FDH is formaldehyde dehydrogenase); Potency, µM (top dose mostly 57.1 µM), actives largely listed as inhibitors; actives 1.6% (n = 230,000); further: nearly all actives have a fitted effect of over 50% in size
ALDH1A1 inh: inhibitors of human aldehyde dehydrogenase 1A1; Purified ALDH1A1, NADH fluorescence, propionaldehyde substrate; P00352; Potency, µM (doses to about 75.3 µM), usual class: inhibitors; actives 7.3% (n = 220,000); AID 1030
HPGD inh: inhibitors of human 15-hydroxyprostaglandin dehydrogenase (HPGD); P15428; purified HPGD, NADH fluorescence kinetic, PGE2 substrate; Potency, µM, most hits filed as inhibitors; actives 4.3% (n = 150,000)
Target sequence (P15428 whole entry, looked up): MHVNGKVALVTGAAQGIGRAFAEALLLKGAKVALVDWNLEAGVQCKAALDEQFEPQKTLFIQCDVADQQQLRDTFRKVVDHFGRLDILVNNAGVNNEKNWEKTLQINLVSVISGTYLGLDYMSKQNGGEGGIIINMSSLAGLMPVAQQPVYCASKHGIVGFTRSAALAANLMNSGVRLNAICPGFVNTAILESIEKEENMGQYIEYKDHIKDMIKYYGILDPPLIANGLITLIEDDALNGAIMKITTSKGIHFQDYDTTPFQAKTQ
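NADH formation kinetics: reaction with 30 uM PGE2 and 1 mM NAD+ (final), 20 nM enzyme, Tris-HCl pH 8 with Tween 20, after 15 min compound preincubation at room temperature. Fluorescence change, last versus first of five reads.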
HTT cytoprotect: Huntington cell model cytoprotection by ATP luminescence. actives 0.14% (n = 230,000). PC12 HTT-Q103 induced, cytoprotection, ATP luminescence, 40 h. Potency, µM (titrated, usually from 56.4 µM), actives largely listed as activators. AID 1471; active means well fitted curve in the direction sought with a large enough effect; inconclusive means small, poorly fitted or top-dose-only effect, or another doubt; inactive means no such curve, though single readings can be large; an effect the other way counts as inactive or inconclusive; further: nearly all actives have a fitted effect of over 45% in size
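Compounds added alongside 100 nM tebufenozide, which induces toxic Q103 huntingtin exon 1-GFP in stable PC12 cells; surviving cells quantified by luminescent ATP measurement. Medium: phenol red-free DMEM, 5% equine and 5% calf serum.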
Large screens that a line does not name were inactive. Sampled rows, rich in hits. Any-hit rate of the full collection: about 9.2%. Unless noted, the call rests on the fitted dose curve; in most records, active means well fitted inhibition curve with a large enough effect (not every such curve was filed as active); inconclusive means small, poorly fitted or top-dose-only effect, or another doubt; inactive means no such curve, though single readings can be large or run the other way.

O=C(O)/C=C/C(=O)Nc1ccc(Oc2ccc(NC(=O)/C=C/C(=O)O)cc2)cc1	ALDH1A1 inh inconclusive
CC(=O)N1CCc2c(sc(NC(=O)c3ccc([N+](=O)[O-])o3)c2C#N)C1	Lamin A splicing inconclusive, ALDH1A1 inh 3.2µM (no result: HPGD inh)
C=CC1=C2C=C(C3CC3)N(Cc3ccco3)C=C2C(=O)C(C)(OC(=O)c2ccco2)C1=O (configuration not stated)	none (no result: HttQ103 aggreg)
CC(Oc1ccccc1Cl)C(=O)/C=C/N(C)C (configuration not stated)	HPGD inh 14µM
O=C(CSc1nnc(-c2ccc(O)cc2)n1Cc1ccco1)c1ccccc1	ALDH1A1 inh inconclusive
CCN(CC)C(=O)Oc1nnc(SC(C)C)n1-c1ccc(Cl)cc1	none (no result: Lamin A splicing, ALDH1A1 inh, HPGD inh)
CC(=O)Nc1cccc(NC(=O)CSc2nnnn2Cc2ccccc2)c1	Lamin A splicing inconclusive, ALDH1A1 inh 12.6µM
COc1ccc(NS(=O)(=O)c2ccc(NC(=O)C(CCSC)NC(N)=O)cc2)cc1 (configuration not stated)	none (no result: Lamin A splicing, ALDH1A1 inh, HPGD inh)
COc1ccc2[nH]c(C)c(CCN3C(=O)C4C5C=CC(C5)C4C3=O)c2c1 (configuration not stated)	ALDH1A1 inh 13µM
Cc1ccc(C(=O)CN2/C(=C(\O)c3ccccc3)C(=O)c3ccccc3S2(=O)=O)c(C)c1	Lamin A splicing inconclusive, ALDH1A1 inh 2.8µM
CC1(C)CC[C@]2(C)CC[C@@]3(C)C(=CCC4[C@@]5(C)CCC(O)C(C)(C)C5CC[C@@]43C)C2C1 (some centres not stated)	none (no result: HttQ103 aggreg, Lamin A splicing)
O=C(O)CNc1ccc(C(=O)O)cc1	none (no result: HttQ103 aggreg, Lamin A splicing, JMJD2E inh)
O=[N+]([O-])c1ccc(C(=S)N2CCN(c3ccc(F)cc3)CC2)cc1	Lamin A splicing inconclusive, ALDH1A1 inh 10µM (no result: HPGD inh)
CCOC(=O)C1=NN(c2ccc([N+](=O)[O-])cc2)CC1C(=O)OC (configuration not stated)	ALDH1A1 inh 1.1µM
COCCCN=C1NN=C(c2cc(C)n(-c3ccccc3)c2C)CS1	Lamin A splicing inconclusive, ALDH1A1 inh 8.91µM (no result: HTT cytoprotect)
O=C(O)c1cccc(Cn2c(Cl)c(/C=N/NC(=O)c3cc4ccccc4cc3O)sc2=O)c1	ALDH1A1 inh 10µM (no result: Lamin A splicing, HPGD inh)
COc1ccc(C(=O)Oc2cc(N)n(S(=O)(=O)c3ccccc3)n2)cc1	HttQ103 aggreg inconclusive, HTT cytoprotect 0.71µM (no result: Lamin A splicing, HPGD inh)
CSC1(SC2=NCCN2)SC2(NCCN2)S1	ALDH1A1 inh 0.089µM (no result: HttQ103 aggreg, Lamin A splicing, JMJD2E inh)
CC(NC(=O)c1ccc(Br)o1)c1ccccc1 (configuration not stated)	Lamin A splicing inconclusive, ALDH1A1 inh inconclusive (no result: HPGD inh)
Cc1cccc(NC(=S)NNC(=O)c2nn(C)cc2Cl)c1	JMJD2E inh 32µM, ALDH1A1 inh inconclusive
CCN(CC)S(=O)(=O)c1cccc(-c2n[nH]c(=S)n2Cc2ccccc2)c1	JMJD2E inh inconclusive, ALDH1A1 inh 7.1µM (no result: HPGD inh)
CC(C)(C)n1nnnc1C(c1ccc(C(F)(F)F)cc1)N(Cc1ccc(F)cc1)Cc1ccco1 (configuration not stated)	HttQ103 aggreg 16µM, Lamin A splicing inconclusive
COC(=O)CCCC(=O)N1CCCC(CNS(=O)(=O)c2ccc(OC)cc2)C1 (configuration not stated)	none (no result: Lamin A splicing, HPGD inh)
COc1ccc(CC(=O)Nc2nccs2)cc1OC	Lamin A splicing inconclusive
COc1cccc(-c2nnc3n2N=C(c2cc(OC)ccc2OC)CS3)c1	HPGD inh 28µM
COc1ccc2c(c1)C(=O)[C@@H](OC(=O)Nc1cc(OC)c(OC)c(OC)c1)[C@H](c1ccc(OC)c(Br)c1)O2	none (no result: HttQ103 aggreg, Lamin A splicing)
CCn1c(/N=C/c2ccccc2NS(=O)(=O)c2ccc(C)cc2)nc2ccccc21	Lamin A splicing inconclusive
